This note sets out measurements from PubChem BioAssay AID588342 (National Center for Advancing Translational Sciences (NCATS), 2011).

The campaign covered roughly 360,000 compounds. About 25,000 (6.9%) were called active. About 9% were inconclusive and are not listed. This excerpt belongs to a sample that is enriched for actives. Values without a mark were called inactive. The call rests on the fitted dose curve; in most records, active means well fitted inhibition curve with a large enough effect; inconclusive means small, poorly fitted or top-dose-only effect; inactive means flat fitted curve, though single readings scatter.

Chain of Luciferin 4-monooxygenase (Photinus pyralis) (P08659 whole entry, looked up): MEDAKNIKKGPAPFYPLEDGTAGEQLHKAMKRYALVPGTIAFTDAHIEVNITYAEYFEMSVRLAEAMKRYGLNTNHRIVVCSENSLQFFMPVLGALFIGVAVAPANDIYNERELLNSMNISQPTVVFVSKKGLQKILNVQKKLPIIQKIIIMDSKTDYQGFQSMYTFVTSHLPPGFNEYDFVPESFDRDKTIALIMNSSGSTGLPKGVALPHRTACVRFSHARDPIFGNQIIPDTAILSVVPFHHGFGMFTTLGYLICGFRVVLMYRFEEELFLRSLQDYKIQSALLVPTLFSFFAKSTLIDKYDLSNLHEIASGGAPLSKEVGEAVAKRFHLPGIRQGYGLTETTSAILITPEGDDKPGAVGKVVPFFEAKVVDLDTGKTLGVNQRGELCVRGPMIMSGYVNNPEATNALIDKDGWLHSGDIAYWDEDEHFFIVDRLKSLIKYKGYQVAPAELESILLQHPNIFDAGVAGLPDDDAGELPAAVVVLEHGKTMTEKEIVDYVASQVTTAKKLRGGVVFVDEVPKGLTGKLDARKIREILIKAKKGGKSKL

In this test the target is Luciferin 4-monooxygenase (Photinus pyralis) (UniProt P08659). In words: qHTS profiling assay for firefly luciferase inhibitor/activator using purifed enzyme and Km concentrations of substrates (counterscreen for miR-21 project). Further: nearly all actives have a fitted effect of over 55% in size.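 On activity change, negative = inhibition: plate controls were vehicle for no effect and reference inhibitor for full effect.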 The note with it: purified FLuc, luminescence inhibition; series mostly up to 57.5 µM; activity change, negative = inhibition: at the top concentration. The source says:
MLPCN Grant: 1 R21 NS059478-01 (miR-21 grant) Assay Provider: NCGC NCGC Assay Overview: Firefly (Photinus pyralis) luciferase is one of the most commonly used transcriptional reporters for a number of reasons. It is considered one of the more dynamically responsive reporters -that is, responsive to changes in reporter transcription - as it requires no post-translational modifications and is enzymatically active directly after protein synthesis (Wood, 1998). Additionally, the half-life of the luciferase protein is short relative to other reporter-gene products (Wood, 1995). Whereas reporters with long half-lives potentially allow for increased signal due to accumulation of reporter-gene product, once accumulated in the cell, dynamic changes in reporter-gene expression may be difficult to detect(Fan and Wood, 2007; Almond et al., 2004). It has been shown that wild-type P. pyralis luciferase has a half-life of approximately […] hours in mammalian cells (Thompson et al., 1991). Firefly luciferase reporter-gene assays are also generally considered one of the most sensitive assay types (Wood, 1995; Wood, 1998). Although light produced in a bioluminescence reaction is of lower intensity than that produced during fluorescence emission, this is offset by little to no background light inherent to luminescent assays. Thus the luciferase reporter can be expressed at much lower levels than fluorescent proteins while still providing robust signal. # However, it was initially observed, in 1991, by Thompson et al., that compounds that resemble the substrates of firefly luciferase (FLuc) can act as competitive inhibitors of the enzyme, and that these compounds, upon interaction with luciferase in the cell, can actually stabilize the protein and increase its half-life. Accumulated intracellular FLuc protein can be measured as an increase in luminescence signal, upon addition of detection reagents (which contain high concentrations of FLuc substrates) commonly used in high-throughput screening. In cell-based reporter gene assays that use FLuc as the reporter gene to quantitate the potential influence of a given compound against the target biology, this apparent increase in luminescence can mistakenly be interpreted as identification of a compound that is active against the target of interest. This is the case for the miR-21 FLuc reporter gene assay used to identify inhibitors of the miR-21 pathway (PubChem AID 2289) - compounds of interest will inhibit miR-21 biogenesis/expression or activity, and are identified by causing an increase in luminescence, due to increased FLuc translation. However, FLuc inhibitory compounds that stabilize the FLuc protein will give an identical read-out, making it difficult to distinguish compounds that are active against the target from those active against FLuc. Previous profiling work to determine the prevalence of compounds that affect FLuc enzymatic activity (PubChem AID 411) identified that ~3% of the MLSMR library (then at ~72K) inhibited FLuc. […] Since the MLSMR had grown to ~350K compounds, and since it was expected that a significant percentage of compounds found active in the miR-21 FLuc assay would be FLuc inhibitors, the library was screened for activity against FLuc using a biochemical assay of purified FLuc and KM concentrations of FLuc substrates (D-luciferin and ATP).
NCGC Assay Protocol Summary: Reagents: 50mM Tris acetate, pH 7.5; 10mM Mg acetate; 10uM D-luciferin (Sigma #L9504); 10uM ATP; 0.01% Tween-20; 0.05% BSA; 10nM P. pyralis luciferase (Sigma #L9506) Control compounds used were two known firefly luciferase inhibitors (compounds (2) and (5) in Auld et al., 2010), and DMSO. […]
(qHTS replaces the single test concentration by a dilution series.)
For `COc1cccc(NC(=O)CN(C)C(=O)CSCc2nc3scc(-c4cccs4)c3c(=O)[nH]2)c1`, the “activity change, negative = inhibition” value is -4.25%.

Take `Cc1ccnc(Nc2nc3ccccc3s2)n1`: the Potency is 1.9 µM (active).

As for `CCCCC(=O)NCc1ccc(F)cc1`, the “activity change, negative = inhibition” value is 0.712%.

As to `CCc1ccc(CNCc2c(C(=O)O)n(Cc3ccc(F)cc3Cl)c3cc(OC)ccc23)cc1`, the “activity change, negative = inhibition” value was -6.35%.

Take `COc1cc(C(=O)N2C(=O)c3cccc(N)c3C2=O)cc(OC)c1OC`: the “activity change, negative = inhibition” value was 2.66%.

On to `CCOC(=O)NC(=O)CSc1nnc(SCCC(=O)O)s1`, for which the “activity change, negative = inhibition” value is 2.64%.

On to `CSc1nc(-c2ccc(F)cc2)nc2c1Cc1c(CO)cnc(C)c1O2`, for which the “activity change, negative = inhibition” value is -7.58%.

As to `CC1CCCN(c2cc3c(cc2F)c(=O)c(S(=O)(=O)c2cccc(Cl)c2)cn3Cc2ccccc2)C1` (stereo unspecified), the “activity change, negative = inhibition” value is 1.02%.

As to `O=C(Nc1ccc(S(=O)(=O)N2CCC(c3nc4ccccc4s3)CC2)cc1)c1ccccc1F`, the “activity change, negative = inhibition” value is 3.7%.

`Cc1ccc(N(NC(=O)C(C)(C)O)C(=O)c2ccccc2)cc1C`: the “activity change, negative = inhibition” value is 6.23%.

For `Cc1cc(C)cc(NC(=O)CSc2nc3nccnc3c(=O)n2CCc2c[nH]c3ccccc23)c1`, the “activity change, negative = inhibition” value is -6.41%.

Consider `COc1ccc(C(=O)NCc2cn3ccccc3n2)cc1`, for which the “activity change, negative = inhibition” value was 6.17%.

With `Fc1ccc(CN2CCc3nc(Nc4ccccc4)ncc3C2)cc1F`, the “activity change, negative = inhibition” value is -10.5%.

Consider `Cc1csc(NC(=O)CSc2nc(=O)cc(N)n2-c2ccc(F)cc2)n1`, for which the “activity change, negative = inhibition” value is 0.955%.

On to `CC1(C)Cc2c(sc(NC(=O)C(=O)N3CCOCC3)c2C#N)CO1`, for which the “activity change, negative = inhibition” value is 0.455%.

Consider `O=C(COc1ccc(Br)cc1F)NC1CCN(Cc2ccccc2)CC1`, for which the “activity change, negative = inhibition” value is 0.0424%.

Regarding `CC(OC(=O)/C=C/c1ccccc1)C(=O)NC1CCCCC1C` (stereo unspecified), the “activity change, negative = inhibition” value is 3.73%.

As to `Cc1nnc(NC(=O)CSc2nc3c([nH]c4ccccc43)c(=O)n2-c2cccc(Cl)c2)s1`, the “activity change, negative = inhibition” value was -1.54%.

As for `Cc1ccn2c(=O)c(NC(=O)c3cccc4ccccc34)c(C)nc2c1`, the “activity change, negative = inhibition” value is 0.894%.

With `O=C(COC(=O)c1ccccn1)NNC(=O)c1ccc([N+](=O)[O-])cc1`, the “activity change, negative = inhibition” value is 2.2%.

As to `Cc1cc(C)c2oc(C(=O)Nc3ccc(S(=O)(=O)N4CCCCCC4)cc3)cc(=O)c2c1`, the “activity change, negative = inhibition” value was -2.56%.

Consider `COc1ccc(NC(=O)Cn2c(=O)cc(C)c3c(C)nn(-c4cccc(Cl)c4C)c32)cc1OC`, for which the “activity change, negative = inhibition” value was 4.01%.

On to `C/C(=N\Nc1ccc(S(N)(=O)=O)cc1[N+](=O)[O-])c1cccs1`, for which the “activity change, negative = inhibition” value was 0.692%.

As for `COc1cccc(C(=O)NNS(=O)(=O)c2ccc(F)cc2)c1`, the “activity change, negative = inhibition” value was -3.77%.

Regarding `COc1ccc(-n2c(SCC(=O)Nc3ccc(Cl)c(C)c3)nc3n[nH]c(C)c3c2=N)cc1`, the “activity change, negative = inhibition” value was -0.344%.

For the compound `COC(=O)c1cc(OC)ccc1-c1ccc(OC)cc1`, the “activity change, negative = inhibition” value was 0.668%.

`CC(C)(C)c1ccc(C(=O)CSc2ncn[nH]2)cc1`: the Potency is 4.78 µM (active).

With `O=c1c(=O)n(Cc2c(F)cccc2Cl)ccn1Cc1ccccc1`, the “activity change, negative = inhibition” value was 0.984%.

Consider `COc1ccccc1N1CC(C(=O)Nc2nnc(SCC(=O)NCC3CCCO3)s2)CC1=O` (stereo unspecified), for which the “activity change, negative = inhibition” value is 2.57%.

Consider `CCCOC(=O)C1=C(C)NC2=C(C(=O)C(C(=O)OC)C(C)C2)C1c1ccc(N(C)C)cc1` (stereo unspecified), for which the “activity change, negative = inhibition” value is 0.124%.

On to `Cc1c(NC(=O)C(C)(C)C)cccc1-c1nc2ccccc2s1`, for which the Potency is 4.78 µM (active).

`Cc1c(NC(=O)C(=O)N/N=C/c2cccs2)c(=O)n(-c2ccccc2)n1C`: the “activity change, negative = inhibition” value was -7.6%.

As to `CCCN1CCN(CCCNC(=O)c2ccc3nc(Cc4ccccc4)oc3c2)CC1`, the “activity change, negative = inhibition” value was 2.28%.

Take `O=C(NCc1cccnc1)C(=O)NCC(c1cccnc1)N1CCN(c2ccccc2)CC1` (stereo unspecified): the “activity change, negative = inhibition” value is 5.36%.

Regarding `COc1ccc(/C(N)=N/OC(=O)Oc2ccccc2)cc1`, the “activity change, negative = inhibition” value is -11.7%.

`CCOc1cc(/C=C2\SC(N3CCCC(C)C3)=NC2=O)ccc1O` (stereo unspecified): the Potency is 9.53 µM (active).

For `O=S(=O)(NCCc1csc(-c2ccccc2)n1)c1cccnc1`, the “activity change, negative = inhibition” value was -5.44%.

As to `O=C(Nc1nnc(-c2ccccc2)o1)c1cc(-c2cccs2)nc2ccccc12`, the Potency was 19 µM (active).

Regarding `O=C(NCc1ccccc1)C(=O)NCC(c1ccco1)S(=O)(=O)c1ccc(Cl)cc1` (stereo unspecified), the “activity change, negative = inhibition” value is -1.18%.

Consider `Cc1ccc(-c2csc(NC3OC(=O)c4ccccc43)n2)cc1` (stereo unspecified), for which the “activity change, negative = inhibition” value is -17.7%.

As for `CN(CC(=O)Nc1ccccc1C(F)(F)F)C(=O)Cc1ccccc1F`, the Potency entry was “inactive”.

Turning to `COc1ccc(COCC(O)CN2CCC(C(N)=O)CC2)cc1` (stereo unspecified), the “activity change, negative = inhibition” value was -1.2%.

Turning to `O=C(Cn1[nH]c(=O)c2ccccc2c1=O)Nc1cccc(-c2nnc3n2CCCCC3)c1`, the “activity change, negative = inhibition” value was -0.0091%.

In the case of `COc1ccc(C(CC(=O)c2ccccc2)S(=O)(=O)c2ccccc2)cc1` (stereo unspecified), the Potency is 0.478 µM (active).

As to `O=C(Nc1ccccc1C(=O)O)c1cc(S(=O)(=O)N2CCCCC2)cs1`, the Potency is 23.9 µM (active).

Regarding `O=C(OCC(=O)N1CCCC1)c1ccc(Cl)nc1`, the “activity change, negative = inhibition” value was 2.43%.

In the case of `C[C@H](NC(=O)c1ccccc1Cl)C(=O)OCC(=O)N1CCN(c2ccccc2)CC1`, the “activity change, negative = inhibition” value was 1.68%.

Regarding `Cc1ccc2c(c1)N(C(=O)CCC(=O)NCc1ccccc1F)CC(C)O2` (stereo unspecified), the “activity change, negative = inhibition” value is 2.57%.

Take `CCOCCCn1c(NN)nc2ccccc2c1=O`: the “activity change, negative = inhibition” value is 4.5%.

In the case of `Cc1ccc(SCC(=O)Nc2ccc3c(c2)OCCO3)cc1`, the Potency is 6.75 µM (active).

On to `COc1ccccc1NC(=O)c1cc(Cl)nnc1Cl`, for which the “activity change, negative = inhibition” value was -4.24%.
